Measured values as given in PubChem BioAssay AID485344 (National Center for Advancing Translational Sciences (NCATS), 2010).
Out of some 340,000 compounds screened, about 6,900 (2%) were called active. For the sample, actives were picked, then their nearest neighbours and some compounds at random. Unmarked numbers belong to inactive results. Rule as the data show it: active = inhibition above about 30%; inactive = below that, where a call was filed.
Also: 0% is about no effect.

The molecules below were run against D(2) dopamine receptor (Homo sapiens) (UniProt P14416) (assay: HTS Assay for Allosteric Antagonists of the Human D2 Dopamine Receptor: Primary Screen for Antagonists). Settings: HEK293 TREx D2 cells, calcium flux, dopamine EC80; at 10 µM; hits give high values.
Sequence of D(2) dopamine receptor (Homo sapiens) (P14416 whole entry, looked up): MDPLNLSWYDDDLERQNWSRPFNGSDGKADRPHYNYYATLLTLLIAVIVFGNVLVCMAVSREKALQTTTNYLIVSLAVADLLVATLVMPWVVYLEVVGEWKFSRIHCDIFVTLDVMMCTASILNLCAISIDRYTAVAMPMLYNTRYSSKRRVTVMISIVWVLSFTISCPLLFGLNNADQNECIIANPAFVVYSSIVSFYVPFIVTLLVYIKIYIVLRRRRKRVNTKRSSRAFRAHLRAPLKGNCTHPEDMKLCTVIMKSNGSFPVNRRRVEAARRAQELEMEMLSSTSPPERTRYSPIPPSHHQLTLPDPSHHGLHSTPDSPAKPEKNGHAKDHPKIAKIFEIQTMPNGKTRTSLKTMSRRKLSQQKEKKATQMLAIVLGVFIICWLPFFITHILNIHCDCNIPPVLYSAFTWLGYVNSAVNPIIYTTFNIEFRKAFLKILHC
In short: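 Inhibition of EC80 dopamine-driven calcium flux, recorded kinetically, defines activity here; cells are a tetracycline-induced HEK293 T-REx line expressing force-coupled D2.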
COc1ccc(NC(=O)N2CCC(Cc3ccccc3)CC2)cc1 gave an inhibition of 3.66%. With CC(C)[C@@H](NC(=O)OC(C)(C)C)C(=O)NCC1CCC(C(=O)N[C@@H](Cc2ccccc2)C(=O)O)CC1 (some centres not stated) the inhibition was 31.8% (active). In the case of O=C(COC(=O)/C=C/c1ccc(OC(F)F)cc1)NC1CCCCC1, the inhibition is reported as -18.9%. For COc1ccccc1OCC(=O)OCc1cc(-c2ccco2)on1, the inhibition was 5.46%. Work on CCc1noc(C)c1C(=O)N1CCN(S(=O)(=O)c2cccc(C(F)(F)F)c2)CC1 yielded an inhibition of -22.3%. With CC(C)N(Cc1nnc(-c2ccccc2Br)o1)C(=O)c1cc(Cl)nc2ccccc12 the inhibition was -0.847%. CCCSc1ncccc1C(=O)O was tested, and the inhibition was -16.5%. Molecule CCOC(=O)N1CCN(C(=O)CSc2nc(=O)n3cccc(C)c3n2)CC1 has an inhibition of -1.99%. CCCCNC(=O)Cn1nc(C)c(S(=O)(=O)N2CCOCC2)c1C was tested, and the inhibition was 4.53%. CCC(C)NC(=O)c1ccc(NC(=O)CC2SC(N3CCCCC3)=NC2=O)cc1 (configuration not stated) was tested, and the inhibition was -4.54%. CC(=O)NC1CC2CCCC(C1)N2CC(=O)Nc1ccccc1 (configuration not stated) showed an inhibition of 14.7%. CC(C)OC(=O)CN1C(=O)C(=O)c2ccccc21 was tested, and the inhibition was 2.86%. NC(=O)NC(CC(=O)NNC(=O)c1ccccn1)c1ccc(Cl)cc1 (configuration not stated) was tested, and the inhibition was 35.3% (active). In the case of CCOc1ccc(C(C(=O)NC2CCCC2)N(C(=O)c2snc(C(N)=O)c2N)C2CCCC2)cc1 (configuration not stated), the inhibition is reported as -2.16%. CN(Cc1ccccc1F)C(=O)C(Cc1ccccc1)NC(=O)c1ccccc1 (configuration not stated) gave an inhibition of -5.32%. CC1CCCN(CC(=O)Nc2cc(Cl)ccc2Oc2ccccc2)C1 (configuration not stated) was tested, and the inhibition was -9.74%. Work on O=C(O)C(c1ccccc1)C1(O)CCCCC1 (configuration not stated) yielded an inhibition of 2.2%. In the case of O=C(Oc1ccc(Br)cc1)c1cccnc1, the inhibition is reported as 38.5% (active). In the case of CC(C)C[C@H](NC(=O)C1CCC(CNC(=O)[C@@H]2CCCN2C(=O)OC(C)(C)C)CC1)C(=O)O (some centres not stated), the inhibition is reported as -15.8%. COc1cc(C#Cc2ccc3cc(CCCO)oc(=O)c3c2)cc(OC)c1 showed an inhibition of 7.69%. CCN1CCCC1CNC(=O)c1cc2c(=O)n(C)c3ccccc3c2n1C (configuration not stated) gave an inhibition of -1.94%. Cc1cccc(-n2c(C)cc(/C=N\NC(=O)c3cccs3)c2C)c1 was tested, and the inhibition was 2.76%. Cc1ccc(S(=O)(=O)NCCC(=O)NCc2ccc(Cl)cc2)cc1C gave an inhibition of -19%. In the case of N#Cc1ccc(C(=O)OCC(=O)NC(=O)NC2CCCCC2)cc1, the inhibition is reported as -34.5%. With CCOC(=O)Cn1c(CN(Cc2ccccc2)Cc2ccccc2)nc2c1c(=O)[nH]c(=O)n2C the inhibition was -7.46%. In the case of Cc1ccc(NC(=O)CC2S/C(=N/N=C3\CCCc4ccccc43)NC2=O)cc1 (configuration not stated), the inhibition is reported as -3.76%. CC(=O)Nc1ccc(SCC(=O)Nc2ccccc2Oc2ccccc2)cc1 gave an inhibition of -7.41%. With CCOc1ccc(S(=O)(=O)Nc2cccc(C(=O)NCC3(N4CCCCC4)CCCCC3)c2)cc1 the inhibition was -9.84%. O=[N+]([O-])c1ccc(O)c(/C=N/Nc2ccccc2[N+](=O)[O-])c1 showed an inhibition of 20.9%. With CCOC(=O)c1c(C)[nH]c(C2=NNC(=NC(C)COC)SC2)c1C (configuration not stated) the inhibition was 36% (active). COc1ccc(NC(=S)Nc2ccccc2Cl)cn1 was tested, and the inhibition was 40.5% (active). O=C(O)c1ccccc1N=N/C(=N/Nc1cc(S(=O)(=O)O)ccc1O)c1ccccc1 gave an inhibition of 28.3%. In the case of Cc1ccc(S(=O)(=O)Oc2ccc(/C=N/NC(=O)c3ccncc3)cc2)cc1, the inhibition is reported as -6.29%. COc1ccc(CN2CC(C(=O)NCCN3CCN(c4ccccc4F)CC3)CC2=O)cc1 (configuration not stated) was tested, and the inhibition was 78.4% (active). C=CCN(c1ccc(C(=O)Nc2cc(C)cc(C)c2)cc1)S(C)(=O)=O showed an inhibition of -5.69%. COc1ccc([C@H]2CC(=O)C=C(/C=C/c3ccccc3)C2)cc1 gave an inhibition of 11.1%. Work on O=C(COC(=O)c1cccc(Cl)c1)NC1CCCCCCC1 yielded an inhibition of 4.87%. In the case of COc1ccc(NC(=O)CC2SC(N3CCCCC3)=NC2=O)cc1OC (configuration not stated), the inhibition is reported as 40.6% (active). For COc1ccccc1Nc1nnc(SC(C)C(=O)NC2CC2)s1 (configuration not stated), the inhibition was -7.77%. COc1ccc(-c2nn(-c3ccccc3)cc2/C=C\C(=O)Nc2ccc(C(=O)O)cc2)cc1 gave an inhibition of 0.137%. With CCOC(=O)N1CCN(C(=O)COC(=O)c2cccc(S(C)(=O)=O)c2)CC1 the inhibition was -13.9%. Molecule CC1CCC(CN2CCN=C2N(C)C)CC1 (configuration not stated) has an inhibition of 11.2%. Work on CCC(C)N(C(=O)CSc1ncnc2c1cnn2-c1ccccc1)C1CCS(=O)(=O)C1 (configuration not stated) yielded an inhibition of 1.86%. Molecule CC(=O)c1cc(C#N)c(SCC(=O)C(C)(C)C)nc1C has an inhibition of -15%. For COc1ccccc1C(CNC(=O)c1cccc(S(=O)(=O)Nc2ccc(F)cc2)c1)N(C)C (configuration not stated), the inhibition was -19.6%. With COc1ccc(C2CC(c3cccs3)=NN2C(=O)CSc2nnc(N)s2)cc1OC (configuration not stated) the inhibition was -3.75%. COCCN(C(=O)CC1CCCCC1)c1c(N)n(CC(C)C)c(=O)[nH]c1=O was tested, and the inhibition was -47.9%. For CC(Oc1ccc(F)cc1)C(=O)Nc1cc(S(=O)(=O)N2CCOCC2)ccc1N1CCN(C)CC1 (configuration not stated), the inhibition was -1.88%. In the case of COc1cc(F)c(C2=CC(=O)CC(C)(C)C2)cc1F, the inhibition is reported as -9.82%. In the case of COc1ccc(CNC(=O)Cc2ccc(-c3ccccc3)cc2)cc1OC, the inhibition is reported as 20.3%. In the case of O=C(Nc1cccc(NC(=O)c2ccccc2[N+](=O)[O-])c1)c1ccccc1Cl, the inhibition is reported as 3.86%. With CCOC(=O)c1sc(NC(=O)C2CSC3(C)CCC(=O)N23)nc1C (configuration not stated) the inhibition was -25.8%. CC(=O)Nc1ccccc1NC(=O)c1cc(C)cc(C)c1 gave an inhibition of 13.8%. With COc1ccccc1-c1sc2ccccc2c1-c1ccc(Br)nc1 the inhibition was 7.5%. For CC1CN(C2CCCCC2)c2nc3c(c(=O)n(C)c(=O)n3C)n2C1 (configuration not stated), the inhibition was 38.7% (active). For O=C(Cc1csc(Nc2nc(=S)[nH]c3ccccc23)n1)NCCCN1CCN(c2cccc(Cl)c2)CC1, the inhibition was 69.4% (active). Cc1ccc(CN2CCN(Cc3cn(C)nc3-c3ccccc3)CC2CCO)o1 (configuration not stated) gave an inhibition of 9.07%. Cc1ccc(S(=O)(=O)Cc2cc(-c3ccc(Cl)cc3)no2)cc1 showed an inhibition of -17%. With O=C(CN1CCN(c2cccc(Cl)c2)CC1)Nc1ccc(S(=O)(=O)N2CCOCC2)cc1 the inhibition was 30.5% (active). In the case of Cc1c(NC(=S)NC(=O)CCc2ccccc2)c(=O)n(-c2ccccc2)n1C, the inhibition is reported as 40.2% (active). O=S(=O)(Nc1ccc(-n2cnnn2)cc1)c1ccc(Cl)cc1 showed an inhibition of -3.4%. Molecule N#Cc1ccc(CSc2ncccn2)cc1 has an inhibition of -5.83%. In the case of O=C(CCCN1C(=O)/C(=C\c2ccccc2)SC1=S)Nc1ccccc1O, the inhibition is reported as -8.37%. For Cc1ccccc1-c1cc(C(=O)NCC2CC2)n(CC2CC(c3cccnc3)=NO2)n1 (configuration not stated), the inhibition was 2.25%. For COc1ccccc1N1CCN(Cc2cc(OC)c3c(c2)OCO3)CC1, the inhibition was 85.7% (active). COc1ccc(S(=O)(=O)N2CCOCC2)cc1NC(=O)CSc1cc(C)ccc1C showed an inhibition of -16%. For O=C(c1cccc(C(=O)N2CCN(c3ccc(F)cc3)CC2)c1)N1CCN(c2ccc(F)cc2)CC1, the inhibition was 19.6%. Molecule CC(=O)c1cc(CN2CCC(C(=O)Nc3cccc(-c4cscn4)c3)CC2)cs1 has an inhibition of 10.7%. CN(C)CCCN1C(=O)CSC1c1ccc([N+](=O)[O-])cc1 (configuration not stated) was tested, and the inhibition was 34% (active). COc1ccccc1/C=C/CN1CCC(CO)(Cc2ccccc2)CC1 was tested, and the inhibition was 53.2% (active). COc1ccccc1N1CCN(C(=O)c2c(-c3c(Cl)cccc3Cl)noc2C)CC1 was tested, and the inhibition was 40% (active). With O=C(CCN1CCN(c2ccccc2)CC1)NNC(=S)Nc1ccccc1 the inhibition was 61.2% (active). With Cc1cc(C)nc(SCC(=O)N(C)C)n1 the inhibition was 7.94%. With O=C(NCc1ccccc1CN1CCCC1)c1cccc(S(=O)(=O)Nc2ccc(F)cc2)c1 the inhibition was 61.7% (active). Work on O=C(N[C@@H](Cc1c[nH]c2ccccc12)C(=O)O)OCC1c2ccccc2-c2ccccc21 yielded an inhibition of 5.76%. Cc1c(C(=O)NC2CCCCC2)oc2ccccc12 was tested, and the inhibition was 15.1%. For Cc1ccc2c(c1)C1CN(C)CCC1N2S(=O)(=O)c1cccc(F)c1 (configuration not stated), the inhibition was -6.37%. Clc1ccccc1CSc1nnc(-c2ccco2)c(-c2ccco2)n1 was tested, and the inhibition was 34.6% (active). Cc1ccc(CC(=O)Nc2ccc(S(=O)(=O)N3CCOCC3)cc2)cc1C gave an inhibition of 19%. For OCC[C@H]1C[C@H](O)[C@@H](O)[C@]2(CCc3ccccc3O2)O1, the inhibition was 4.64%. Molecule CCc1nnc(NC(=O)CCCSc2nc3ccccc3[nH]2)s1 has an inhibition of -10.6%. Work on O=C(COC(=O)Cn1[nH]c(=O)c2ccccc2c1=O)Nc1ncc(Cl)cc1Cl yielded an inhibition of -24.9%. For CC1CCN(c2nc3c(c(=O)[nH]c(=O)n3C)n2CCCc2ccccc2)CC1, the inhibition was -0.868%. With C#CCOCCOCCOCCNc1nc(N2CCN(C(=O)[C@H](CCCCN)n3cc(CCC(=O)O)nn3)CC2)nc(N2CCN(C(=O)[C@H](CCCCN)n3cc(CC(C)O)nn3)CC2)n1 (some centres not stated) the inhibition was -5%. With Cc1cc(C)cc(C(=O)N2CCN=C2SCc2ccc([N+](=O)[O-])cc2)c1 the inhibition was -7.25%. With Cc1cc(C(=O)Nc2ccc(C)c(S(=O)(=O)N3CCOCC3)c2)c2ccccc2n1 the inhibition was 3.28%. O=[N+]([O-])c1ccc(S(=O)(=O)Nc2cccc(-c3ccc(N4CCCC4)nn3)c2)cc1 was tested, and the inhibition was -6.06%.
